# Values joined by “and” are separate entries in the source; they are usually repeats but may differ in a detail not shown here. Equal entries are not always repeated.
# Tested on: Plasmodium falciparum
# Experiment: GSK_TCMDC: Inhibition of Plasmodium falciparum 3D7 in whole red blood cells, using parasite LDH activity as an index of growth. Test compounds present at 2uM
# Format: functional
row,SMILES,Inhibition
1,CC(C)CNCc1cccc(-c2ccc(CN(C(=O)NC3CCCCC3)C3CCN(Cc4ccccc4)CC3)cc2)c1.O=C(O)C(F)(F)F,97%
2,O=C(/C=C/c1ccc(Cl)c(Cl)c1)NCC1CCC(CN2CCC(c3c[nH]c4ccccc34)CC2)CC1 (stereo not drawn),100%
3,C[C@H](Cc1ccc(OCCCCCCOc2ccccc2)cc1)NC[C@H](O)c1cccc(Cl)c1.Cl,93%
4,O=C(C=C1c2ccccc2-c2ccccc21)NC1CCC(CN2CCC(c3c[nH]c4ccccc34)CC2)CC1 (stereo not drawn),99% and 100%
5,Cc1cc(O)cc2c(C3CCN(CC4CCN(C(=O)/C=C/c5ccc(Cl)c(Cl)c5)CC4)CC3)c[nH]c12,100%
6,Cl.N#Cc1c(F)cc(N2CCC(NCC[C@H](N)Cc3ccc(F)c(F)c3)CC2)cc1F,100%
7,Oc1ccc2[nH]cc(C3=CCN(CCc4ccccc4)CC3)c2c1,96%
8,OC(CNCc1ccccc1OC(F)F)c1cccc(C(F)(F)F)c1 (stereo not drawn),97%
9,Cc1cc(C(=O)NC2CCN(CC3(c4ccc(Cl)cc4)CCC3)CC2)on1,98%
10,COC(=O)c1ccc(CC(C)NCC(O)c2cccc(OCc3ccccc3)c2)cc1.Cl (stereo not drawn),86%
11,CC(C)CNCc1cccc(-c2cccc(CN(C(=O)NC3CCCCC3)C3CCN(Cc4ccccc4)CC3)c2)c1.O=C(O)C(F)(F)F,97%
12,CC(Cc1ccc(NC(=O)CCNCc2ccccc2)cc1)NCCc1cccc(Cl)c1 (stereo not drawn),100%
13,CCC1CN2CCc3cc(OC)c(OC)cc3C2CC1CC1NCCc2c1[nH]c1ccc(O)cc21 (stereo not drawn),99%
14,CC[C@H]1CN2CC[C@@H]1C[C@H]2[C@H](O)c1cc(N2CCCC(C)(C)C2)nc2ccc(OC)cc12,100%
15,O=C(/C=C/c1cccc(Cl)c1)NC1CCC(CN2CCC(c3c[nH]c4ccccc34)CC2)CC1 (stereo not drawn),100%
16,O=C(Nc1ccc(Cl)c(Cl)c1)N1CCC(CN2CCC(c3c[nH]c4ccccc34)CC2)CC1,100%
17,Cc1cccc(C(=O)Nc2ccnc(N(C)C3CCN(Cc4cccc(O)c4)CC3)c2)c1.O=C(O)C(F)(F)F,89%
18,O=C(/C=C/c1ccc(Cl)c(Cl)c1)NC1CCC(N2CCC(c3c[nH]c4ccccc34)CC2)CC1 (stereo not drawn),100%
19,COc1cccc(C(=O)C2CC2CN2CC=C(c3c[nH]c4ccc(OC)nc34)CC2)c1 (stereo not drawn),94%

row,SMILES,Inhibition
1,CC(C)n1ncc2c(C(=O)Nc3ccc(C#N)c(Cl)c3)cc(C3CC3)nc21,93%
2,CNCCN(C)C(=O)Oc1c(Cl)c(C)nc(C)c1-c1ccc(Oc2ccc(OC(F)(F)F)cc2)cc1.Cl,97%
3,C[C@@H]1C[C@@H]([C@H](O)CC2CC(=O)NC(=O)C2)C(=O)[C@@H](C)C1 [CYCLOHEXIMIDE],96%
4,COc1cc(C(=O)NC2CCC(CN3CCC(c4c[nH]c5ccccc45)CC3)CC2)cc(Cl)n1 (stereo not drawn),99%
5,CC(Cc1ccc(OCCCCOc2ccccc2)cc1)NCCCn1ccnc1 (stereo not drawn),100%
6,Cl.O=C(CC1CCCC1)N(CC1CCN(Cc2ccc(C(F)(F)F)cc2)CC1)c1ccc(N2CCOCC2)c(F)c1,92%
7,O=C(NC1CCC(CN2CCC(c3c[nH]c4ccccc34)CC2)CC1)c1cc2ccccc2s1 (stereo not drawn),98% and 100%
8,COc1cccc(CN2CCC(CCOC(c3ccccc3)c3ccccc3)CC2)c1O,97%
9,Cn1nc(-c2ccc(S(=O)(=O)NC3CCC(CN4CCC(c5c[nH]c6ccccc56)CC4)CC3)s2)cc1C(F)(F)F (stereo not drawn),96% and 98%
10,O=C(NC1CCC(CN2CCC(c3c[nH]c4ccccc34)CC2)CC1)c1cc(-c2cccc(Cl)c2)n(-c2ccc(Cl)cc2Cl)n1 (stereo not drawn),81%
11,Cc1[nH]c2ccccc2c1C1=CCN(CCN2CCOc3c(Br)cccc3C2=O)CC1,97%
12,O=C(/C=C/c1ccc(Cl)c(Cl)c1)N1CCC(CN2CCC(c3c(Br)[nH]c4ccccc34)CC2)CC1,100%
13,CC[C@H]1CN2CCc3cc(OC)c(OC)cc3[C@@H]2C[C@@H]1C[C@H]1NCCc2c1cc(OC)c(OC)c2Br,99%
14,Cc1cc(O)cc2c(C3CCN(CC4CCC(NC(=O)/C=C/c5ccccc5Cl)CC4)CC3)c[nH]c12 (stereo not drawn),99%
15,CC(Cc1ccc([N+](=O)[O-])cc1)NCC(O)c1cccc(C(F)(F)F)c1 (stereo not drawn),98%
16,O=C(/C=C/c1ccc(Cl)c(Cl)c1)NCC1CCCC(CN2CCC(c3c[nH]c4ccccc34)CC2)C1 (stereo not drawn),98%
17,O=C(/C=C/c1ccc(Cl)c(Cl)c1)N1CCC(CN2CCC(c3c[nH]c4ccccc34)C(O)C2)CC1 (stereo not drawn),99%
18,O=C1Nc2cccc3c2C1(CCCCCN1CC=C(c2c[nH]c4ccccc24)CC1)CCC3 (stereo not drawn),94%
19,O=C(O)/C=C\C(=O)O.OC1(c2ccc(Cl)c(C(F)(F)F)c2)CCN(CCOC2c3ccccc3CSc3ccc(Cl)cc32)CC1 (stereo not drawn),95%
